Screening data (PubChem)
MARV entry inh = qHTS for inhibitors of binding or entry into cells for Marburg Virus. Marburg virus pseudotyped entry inhibition, cell reporter. Potency, µM (doses to about 37.8 µM), without a hit: at the highest dose activity change, negative = inhibition, hits mostly inhibitors. 1.8% of 300,000 active; calls by dose curve; tested in HEK293 cells; note: potency is the fitted concentration of half-maximal effect; % is set by controls: 0 for no effect and ±100 for the full control effect
HCMV inh = qHTS Assay for inhibitors of the human cytomegalovirus (HCMV) | AID 1259415, 2018 | 4.5% of 410,000 active | activity change, negative = inhibition, % at 57.5 µM | HFF cells, HCMV-luciferase reporter, 72 h; stronger effect = lower value; in the data active = activity change below about -60%; inconclusive = no clear call, values can overlap the other calls; inactive = above about -39%; note: % is set by controls: 0 for no effect and ±100 for the full control effect
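Steps: HFFs plated, 16 h 37C; compounds added; HCMV-luciferase added to MOI 1 PFU/cell; 72 h 37C; OneGlo reagent, 5 min room temperature; luminescence read, normalized to controls.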
HCV inh = qHTS Assay for Inhibitors of Hepatitis C Virus (HCV). Potency, µM (top dose mostly 41.8 µM), for the others: top-dose activity change, negative = inhibition, actives largely listed as inhibitors. 3.4% of 340,000 active. AID 651820, 2012. Huh7.5.1 HCVcc-Cre infection, luciferase reporter, 44 h; active = well fitted inhibition curve with a large enough effect; inconclusive = small, poorly fitted or top-dose-only effect, or another doubt; inactive = no such curve, though single readings can be large or run the other way; note: potency is the fitted concentration of half-maximal effect; % is set by controls: 0 for no effect and ±100 for the full control effect
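Cells seeded at 1,000/well and cultured 4 h, then compounds added followed by HCVcc-Cre virus (~0.5 moi). After 44 h further culture, luciferase substrate was added, plates held 15 min at room temperature, and luminescence read for 15 sec.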
FMDV antiviral = High Throughput Screening for Foot and Mouth Disease Virus Antivirals; FMDV antiviral cell-based qHTS; Potency, µM (titrated, usually from 57.9 µM), inactives show at the highest dose activity change, negative = inhibition, usual class: inhibitors; 1.2% of 410,000 active; calls by dose curve; tested in HEK293T cells; note: read-out not given here; potency is the fitted concentration of half-maximal effect; % is set by controls: 0 for no effect and ±100 for the full control effect; nearly all actives have a fitted effect of over 45% in size
SARS PLpro yeast = qHTS of Yeast-based Assay for SARS-CoV PLP; S. cerevisiae expressing SARS-CoV PLpro, growth rescue; Potency, µM (doses to about 32.9 µM), for inactives: at the highest dose activity, positive = growth rescue, actives largely listed as activators; 0.19% of 330,000 active; calls by dose curve; note: potency is the fitted concentration of half-maximal effect; 0% is about no effect; nearly all actives have a fitted effect of over 55% in size
LASV entry inh = qHTS for Inhibitors of binding or entry into cells for Lassa Virus; Lassa virus pseudotype entry inhibition, cell reporter; Potency, µM (doses to about 37.9 µM), inactives show at the highest dose activity change, negative = inhibition, hits mostly inhibitors; 1.2% of 300,000 active; AID 540256, 2011; calls by dose curve; tested in HEK293 cells; note: potency is the fitted concentration of half-maximal effect; % is set by controls: 0 for no effect and ±100 for the full control effect; nearly all actives have a fitted effect of over 50% in size
An asterisk follows results filed as active; ? = inconclusive; . = not tested or not shown; ! = a repeat was not active; [ ] = another dose, or the depositor's remark. Compounds with a hit are over-represented: about 8% of the library has one in this group of screens.

SMILES	MARV entry inh	HCMV inh	HCV inh	FMDV antiviral	SARS PLpro yeast	LASV entry inh
CC(N)c1csc(NC(=O)Nc2cccc(C(F)(F)F)c2)n1 (centres undefined)	.	-68.2*	.	-16.2%	.	.
Oc1ccc(N=Nc2n[nH]c(-c3ccccc3)n2)cc1	?	42.3	0.1%	-17.6%	-10.7%	?
COc1cccc(N2CCN(C(=O)CN3C(=O)NC(C)(c4ccc5ccccc5c4)C3=O)CC2)c1 (centres undefined)	?	?	11.2µM*	?	-1.8%	?
COc1cc2nc(NC(=O)c3ccc(S(=O)(=O)N4CCCC4)cc3)sc2cc1OC	.	-62.9*	.	0.0%	.	21.5%[46.1 µM]
CN(C)c1cc2c(cc1NC(=O)c1ccc(F)cc1)n(C)c(=O)n2C	4.6%[46.1 µM]	21.0	.	-17.1%	.	-3.9%[46.1 µM]
CCCCSc1nsc(NC(C)=O)n1	-7.3%	46.0	0.8%	19.1%	-19.3%	5.9%
CCCN(CCC)Cc1c(C(=O)N/N=C/C(C)=C\c2ccco2)nnn1-c1nonc1N	4.47µM*	?	8.91µM*	13.0%	-3.8%	?
Cc1c(C(=O)NCC2(N3CCCCC3)CCCC2)cnn1-c1nccc(-c2ccccc2F)n1	.	.	.	-7.2%	.	.
CCC(=O)NC(=S)Nc1cccc(Cl)c1N1CCCCC1	?	?	?	?	-1.4%	23.5%
CCCCN(Cc1cc2cccc(C)c2[nH]c1=O)S(C)(=O)=O	.	23.4	-9.9%	-23.0%	0.3%	.
COc1ccccc1/C=N/NC(=O)c1cccc(OC(F)(F)C(F)F)c1	-4.2%	-13.0	18.0%	20.0%	-10.2%	-10.7%
O=C(/C(=C/O)N=Nc1ccccc1)c1ccc(Cl)cc1	?	-37.8	?	?	-32.2%	?
Cc1cc(Cl)ccc1OCC(=O)N1CCCN(C(=O)COc2ccc(Cl)cc2C)CC1	14.6µM*	-26.2	?	?	-95.5%	?
COc1ccccc1N1C(=O)C2CCC(c3ccccc3)CC2C1=O (centres undefined)	5.8%	-17.6	4.4%	22.4µM*	24.6%	?
Cc1ccc(C(=O)c2cc(C)sc2NC(=O)CN2CCN(C(=O)c3ccco3)CC2)cc1	?	5.3	12.6µM*	?	-16.7%	?
Nc1c(S(=O)(=O)c2ccccc2)c2nc3ccccc3nc2n1/N=C/c1cccc(O)c1	-15.8%	-101.1*	14.1µM*	-27.4%	-2.3%	-0.2%
CCc1ccccc1NC(=O)CSc1nnc(CNC(=O)c2ccco2)n1C	?	-21.9	6.3%	-4.3%	1.9%	.
O=C(N/N=C/c1cccnc1)c1cccc(NC(=O)c2cccc(Br)c2)c1	2.4%[46.1 µM]	8.3	-19.7%	2.9%	0.9%	6.1%
COc1ccc(N(C)S(=O)(=O)c2cccc(C(=O)OCC(=O)N3CC(C)CC(C)C3)c2)cc1 (centres undefined)	?	-36.0	?	31.6µM*	-3.5%	?
Cc1ccc(Nc2c(-c3ccccn3)nc3cccc(C)n23)cc1	.	0.0	6.31µM*	?	-32.7%	.
CCOc1cc(/C=C/C(=O)c2ccc(O)cc2)ccc1OCC(=O)N(C)C	-27.3%	?	?	?	-21.9%	?
Cc1c(C)c(C)c(CN2CCCC2)c(C)c1C	-14.4%[46.1 µM]	2.8	-5.6%	14.6%	-0.1%	23.5%[46.1 µM]
O=C(Nc1ccccc1F)c1coc(=O)c(Br)c1	-19.1%[46.1 µM]	-6.9	30.8%	-27.1%	2.7%	-7.9%
CCn1c2ccccc2c2cc(NC(C)=O)ccc21	18.3%[46.1 µM]	68.9	?	-13.5%	-3.2%	14.1%
CCOC(=O)N1CCN(C(=O)C[C@H]2C[C@@]3(C(=O)OC)C(=C[C@H](C(C)(C)C)O[C@@H]3C)N(CCC3=CCCCC3)C2=O)CC1	.	113.7	.	.	.	.
SMILES	MARV entry inh	HCMV inh	HCV inh	FMDV antiviral	SARS PLpro yeast	LASV entry inh
O=C(Nc1ccc(Cl)c(Cl)c1)OCc1cnc(Cl)s1	-6.6%	1.3	11.2µM*	4.4%	-0.1%	17.2%
Cc1ccc(NC(=O)Cn2c(=O)c(C)nc3ccccc32)cc1	?	-28.5	2.2%	-6.8%	0.4%	9.4%
CCCc1ccc(C(C)NC(=S)NC2CCCCC2)cc1 (centres undefined)	.	-73.1*	?	-25.0%	-1.8%	.
Cc1cc(C)n2c(Nc3c(C)cccc3C)c(-c3ccccn3)nc2n1	.	-69.2*	.	?	.	.
O=C(Nc1cccc(S(=O)(=O)C(F)F)c1)c1ccc(Cl)c(S(=O)(=O)N2CCOCC2)c1	10µM*!	?	12.6µM*	39.8µM*	3.2%	?
Cc1c(C(=O)O)nnn1-c1ccccc1	9.8%	-5.1	11.9%	0.0%	-2.6%	13.3%
O=[N+]([O-])c1ccc(/C=N/Nc2ccc3ccccc3c2)o1	-10.9%	-71.6*	-8.9%	-16.7%	-33.2%	2.9%
CCOc1ccccc1NC(=O)C1COc2ccccc2O1 (centres undefined)	.	-3.4	-17.1%	-14.2%	-7.0%	.
CSCCNC(=O)C1(C)CCN1C(=O)c1ccc(C(C)(C)C)cc1 (centres undefined)	.	-20.5	.	?	.	.
O=C(CN1C(=O)S/C(=C\c2ccccc2)C1=O)NC1CCS(=O)(=O)C1 (centres undefined)	-19.8%[46.1 µM]	-35.6	-7.6%	7.9%	-4.3%	23.4%[46.1 µM]
O=C(Nc1cccnc1)c1ccccc1F	4.3%[46.1 µM]	-3.3	10.7%	9.9%	6.8%	3.6%
NS(=O)(=O)c1ccc(NC2=CC(=O)C(=O)c3ccccc32)cc1	5.3%[46.1 µM]	49.9	15.8µM*	25.1µM*	.	-0.5%[46.1 µM]
CCCNC(=O)c1ccccc1NS(=O)(=O)c1ccc(OC)c(OC)c1	?	-3.7	20.2%	21.0%	2.8%	-3.5%
COc1cccc(/C=N/NC(=O)c2c(C)nc3ccc(Cl)cn23)c1O	1µM*	-99.2*	2.51µM*	11.2%	5.7%	?
CC(C(=O)N1CCc2ccccc21)N1CCN(Cc2ccccc2)CC1 (centres undefined)	.	-8.2	3.4%	-8.7%	0.0%	.
O=C(CN(Cc1ccccc1)S(=O)(=O)c1ccccc1)N/N=C/c1ccc2c(c1)OCO2	?	-28.6	?	.	-4.7%	7.3µM*
CCCCOc1ccc(S(=O)(=O)n2nc(C)c(S(=O)(=O)N3CCC(C)CC3)c2C)cc1	.	-15.3	.	16.0%	.	1.5%[46.1 µM]
Cc1ccc(NC(=O)Cc2ccc(Cl)cc2)cc1S(=O)(=O)N1CCCCCC1	.	-26.2	10µM*	?	3.2%[6.58 µM]	.
CN(C)c1ncc(C2=C(Cl)C(=O)C(N3CCCC3)=C(Cl)C2=O)s1	?	-63.7*	7.94µM*	?	.	?
C=CC[C@@H]1C=CC(O/N=C/C[C@@H]2C=C[C@H](OC(C)=O)[C@@H](COC(C)=O)O2)[C@@H](CO)O1 (some centres undefined)	4.2%[14.2 µM]	.	.	.	.	.
CCc1nn2c(=O)c(S(=O)(=O)Nc3cccc(F)c3)c(C)nc2s1	-3.2%[46.1 µM]	-29.8	2.7%	8.1%	-1.5%	?
